30 compounds from PubChem BioAssay (NCI) can be followed below.

Each structure is given as a SMILES string. This is part of a sample that, as a whole, favours compounds with a hit. Of some 83,000 tested, about 20% had one in any assay.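 Each cell line was grown in a 96-well plate and treated with one concentration of compound for 48 hours. Values below 10 were considered active.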 A number with no mark means an inactive call. Calls of active or inactive are those of the source.

What all share (assay): NCI-60 one-dose screen, 48 h (100 = growth as untreated, 0 = no growth, -100 = all killed)
Conditions in all cases: 10 µM unless noted

In assay [1] the test system is T-47D breast.
Assay [2] deals with BT-549 breast.
The test system of assay [3] is MDA-MB-435 melanoma.
For assay [4], the system named is SW-620 colon.
Assay [5] deals with MCF7 breast.
For assay [6], the system named is HCT-116 colon.
For assay [7], the system named is HCC-2998 colon.
The subject of assay [8] is KM12 colon.

For the compound `Ic1ccc(OCCCCn2ccnc2)cc1`, the growth in assay [1] was 77.6%; in assay [2], 88.4%; in assay [3] it was 73%; in assay [4], 58.1%; in assay [5], 89.7%; in assay [6], 65.9%. In addition, the growth was 68.1% in assay [7] and 97.6% in assay [8].

Take `O=S(=O)(NCCCNc1nccc(-c2c(-c3ccc(F)c(O)c3)nc3sccn23)n1)c1ccccc1`: the growth in assay [1] is 64.8%; in assay [2], 91.1%; in assay [3], 29.3%; in assay [4], 56.2%; in assay [5], 58.5%; in assay [6] it was 30.6%. The growth in assay [7] was 78.2%; in assay [8], 64.6%.

For `CCOC(=O)n1ccn(C)c1=S`, the growth in assay [1] was -28.3% (active); in assay [2] it was 98.7%; in assay [3], 102%; in assay [4] it was 111%; in assay [5], 102%; in assay [6] it was 94.4%. Moreover, the growth is 106% in assay [7] and 101% in assay [8].

Regarding `CC(=O)N1N=C(c2ccc(Nc3nc(Nc4ccccc4)nc(Nc4ccccc4)n3)cc2)CC1c1cccc([N+](=O)[O-])c1` (stereo not given), the growth in assay [1] was 66.4%; in assay [2], 111%; in assay [3], 96.1%; in assay [4], 94.9%; in assay [5] it was 91.4%; in assay [6] it was 95.5%. Also, the growth was 103% in assay [7] and 129% in assay [8].

On to `COc1ccc(OC)c(Nc2nnc(-c3ccc(O)c(OC)c3)o2)c1`, for which the growth in assay [1] was 43.9%; in assay [2], 79.4%; in assay [3], 85%; in assay [4] it was 78.6%; in assay [5], 77.7%; in assay [6], 63.8%. The figures for the growth in assay [7] and in assay [8] were 90.6% and 20.4%, respectively.

In the case of `CCOC(=O)c1ccc(NC(=O)c2nc(-c3cc(OC)c(OC)c(OC)c3)n(-c3ccc(Cl)cc3)n2)cc1`, the growth was 77.6% in assay [1]; 74.6% in assay [2]; 88.9% in assay [3]; 105% in assay [4]; 86.7% in assay [5]; 87.8% in assay [6]. The growth in assay [7] was 107%; in assay [8], 94%.

Take `NC(=O)C(=O)c1ccccc1NC=O`: the growth is 106% in assay [1]; 107% in assay [2]; 101% in assay [3]; 101% in assay [4]; 99.5% in assay [5]; 93.1% in assay [6]. Further, the results for the growth in assay [7] and in assay [8] were 107% and 98.6%, respectively.

For `COc1ccccc1NC(=O)N=Nc1c(O)[nH]c2ccccc12`, the growth in assay [1] is 68.6%; in assay [2], 97.9%; in assay [3] it was 91%; in assay [4], 84.4%; in assay [5] it was 59%; in assay [6], 93%. Moreover, the figures for the growth in assay [7] and in assay [8] were 94.4% and 94.8%, respectively.

Take `COC1/C=C/OC2(C)Oc3c(C)c(O)c4c(O)c(c(/C=N/Nc5ccc([N+](=O)[O-])cc5[N+](=O)[O-])c(O)c4c3C2=O)NC(=O)C(C)=C/C=C/C(C)C(O)C(C)C(O)C(C)C(OC(C)=O)C1C` (stereo not given): the growth in assay [1] was -31.2% (active); in assay [2], 13.7%; in assay [3], 3.5% (active); in assay [4], -41.2% (active); in assay [5], 36.6%; in assay [6], -46.7% (active). Moreover, the growth in assay [7] was -14.1% (active); in assay [8], 9.93% (active).

On to `COC12C=C/C(=C(/C(=O)OCc3ccncc3)C(=O)CCCCCCCCC3(OC)C=C/C(=C(/C(=O)OCc4ccncc4)C(=O)CCCCCCCC1)O3)O2`, for which the growth in assay [1] was 8.61% (active); in assay [2], -14.7% (active); in assay [3], -53.8% (active); in assay [4], 9.25% (active); in assay [5] it was -42.2% (active); in assay [6], -62.2% (active). Moreover, the growth in assay [7] is -83.4% (active); in assay [8], -77.2% (active).

For `NC(N)=NCCCCCNc1noc(Cc2c[nH]c3cc(Br)ccc23)n1`, the growth is 59.2% in assay [1]; 66.5% in assay [2]; 87.7% in assay [3]; 92.2% in assay [4]; 77.2% in assay [5]; 77.2% in assay [6]. Moreover, the growth is 76.1% in assay [7] and 45.1% in assay [8].

Consider `Cc1ccc(C)n1-c1ccccc1-n1c(C)ccc1C`, for which the growth in assay [1] was 91.2%; in assay [2], 104%; in assay [3], 94.1%; in assay [4] it was 139%; in assay [5] it was 101%; in assay [6] it was 104%. In addition, the growth in assay [7] is 115%; in assay [8] it was 117%.

For the compound `Cc1cccc(CNc2c3ccccc3nc3ccccc23)c1`, the growth in assay [1] was 25.3%; in assay [2], 67.3%; in assay [3] it was 29.1%; in assay [4] it was 17.2%; in assay [5], 6.23% (active); in assay [6], 9.81% (active). Also, the growth was 3.58% (active) in assay [7] and 25.6% in assay [8].

For the compound `CC1=C2[C@@H](CC1)[C@]1(C)O[C@@](C(C)C)(C[C@H]1OC(=O)[C@H](C)O)[C@H]2OC(=O)/C=C/c1ccccc1`, the growth was 57.6% in assay [1]; 15.9% in assay [2]; 94.2% in assay [3]; 95.1% in assay [4]; 81.6% in assay [5]; 74.2% in assay [6]. In addition, the growth was 90.7% in assay [7] and 93.9% in assay [8].

Turning to `O=C(/C=C/c1cccc(Cl)c1)c1ccc(Nc2nc(Nc3ccc(F)cc3)nc(Nc3ccc(Cl)cc3)n2)cc1`, the growth was 113% in assay [1]; 172% in assay [2]; 117% in assay [3]; 104% in assay [4]; 230% in assay [5]; 82.3% in assay [6]. Moreover, the growth was 98.2% in assay [7] and 112% in assay [8].

For the compound `CC(C)(C)CC(C)(C)NC(=O)Nc1ncccc1OCc1ccccc1`, the growth in assay [1] was 72%; in assay [2], 98.2%; in assay [3], 99.7%; in assay [4], 98.6%; in assay [5], 80.6%; in assay [6], 75.2%. Besides, the growth in assay [7] is 92.9%; in assay [8], 94.5%.

Turning to `COc1ccc2c(c1)c(-c1nc(-c3c[nH]c4ccncc34)cs1)cn2C`, the growth was -49.6% (active) in assay [1]; 77.3% in assay [2]; -92.3% (active) in assay [3]; -63.9% (active) in assay [4]; -68.9% (active) in assay [5]; -88.3% (active) in assay [6]. In addition, the growth in assay [7] is -73.5% (active); in assay [8] it was -88.9% (active).

In the case of `CC(O)(c1ccccc1)C(c1ccccc1)C1CCCCN1` (stereo not given), the growth in assay [1] is 94.2%; in assay [2], 35.6%; in assay [3], 99.1%; in assay [4] it was 103%; in assay [5] it was 110%; in assay [6], 97.3%. Further, the results for the growth in assay [7] and in assay [8] were 107% and 104%, respectively.

As to `CC(=O)Oc1ccc(N2C(=O)C(Cl)=C(Nc3cccc(C(F)(F)F)c3)C2=O)cc1`, the growth in assay [1] was 86.6%; in assay [2], 85.8%; in assay [3] it was 97.5%; in assay [4] it was 99.1%; in assay [5], 92.8%; in assay [6] it was 91%. Moreover, the growth in assay [7] is 104%; in assay [8] it was 96.3%.

As for `O=S(=O)(NCCNc1nccc(-c2c(-c3ccc(F)c(O)c3)nc3sccn23)n1)c1ccc(O)cc1`, the growth in assay [1] is 6.97% (active); in assay [2], 55.1%; in assay [3], 9.31% (active); in assay [4], 67.1%; in assay [5] it was 27.6%; in assay [6], 30.4%. In addition, the growth is 76.5% in assay [7] and 13.9% in assay [8].

Regarding `O=C(CSC(=S)n1cnnc1)NC(=O)c1ccccc1`, the growth in assay [1] is 100%; in assay [2], 102%; in assay [3], 113%; in assay [4], 103%; in assay [5], 99.3%; in assay [6], 112%. For the same compound, the growth in assay [7] is 104%; in assay [8], 103%.

As to `O=C(C[C@]1(O)C(=O)Nc2ccccc21)c1cccc(C(F)(F)F)c1`, the growth is 87.9% in assay [1]; 97.6% in assay [2]; 103% in assay [3]; 91.9% in assay [4]; 81.2% in assay [5]; 95.5% in assay [6]. Further, the results for the growth in assay [7] and in assay [8] were 107% and 87.6%, respectively.

Consider `Nc1ncnc2c1C(c1ccccc1)c1ccc3ccccc3c1O2` (stereo not given), for which the growth in assay [1] was 55.7%; in assay [2], 73.3%; in assay [3] it was 79.3%; in assay [4], 94.9%; in assay [5], 67.4%; in assay [6], 85.3%. In addition, the growth is 102% in assay [7] and 88.3% in assay [8].

Regarding `CCc1ccc(CCCC(=O)O)cc1`, the growth in assay [1] was 98.8%; in assay [2], 101%; in assay [3] it was 103%; in assay [4] it was 108%; in assay [5] it was 93.6%; in assay [6], 98.1%. For the same compound, the growth was 117% in assay [7] and 106% in assay [8].

Consider `O=C(Nc1nc(-c2ccc(Cl)cc2)nc2c1sc(=S)n2-c1ccccc1)C(F)(F)F`, for which the growth was -14.8% (active) in assay [1]; 28.3% in assay [2]; 50.6% in assay [3]; 34.3% in assay [4]; 57.1% in assay [5]; 3.7% (active) in assay [6]. The growth is 68.4% in assay [7] and 32.8% in assay [8].

As to `CC(C)c1ccc(Cc2cnc(NC(=O)c3cc(Br)cs3)s2)cc1`, the growth in assay [1] is 30.3%; in assay [2], 42.8%; in assay [3] it was -66.9% (active); in assay [4], 28.3%; in assay [5], 11.7%; in assay [6], 26.1%. For the same compound, the growth was 64% in assay [7] and 20.7% in assay [8].

`CCOCCNC1=C(Cl)C(=O)c2ccccc2C1=O`: the growth in assay [1] was 90.8%; in assay [2], 107%; in assay [3], 104%; in assay [4] it was 110%; in assay [5], 69.1%; in assay [6], 88.1%. Further, the growth in assay [7] was 112%; in assay [8], 91.4%.

With `O=c1[nH]c(Cc2nc3ccccc3s2)nc2cc(Br)ccc12`, the growth is 54.2% in assay [1]; 70.2% in assay [2]; 45.6% in assay [3]; 61.3% in assay [4]; 78.5% in assay [5]; 50.6% in assay [6]. Also, the results for the growth in assay [7] and in assay [8] were 84.1% and 41.4%, respectively.

With `COc1ccc(C2CC(c3ccc(Nc4nc(Nc5ccccc5)nc(Nc5ccccc5)n4)cc3)=NN2C(C)=O)cc1` (stereo not given), the growth is 73.4% in assay [1]; 166% in assay [2]; 93.7% in assay [3]; 104% in assay [4]; 129% in assay [5]; 96.5% in assay [6]. Moreover, the growth in assay [7] was 110%; in assay [8] it was 112%.

Regarding `Nc1n[nH]c2ccc([C@H]3[C@@H]4C5CCC(C5)[C@@H]4c4c(ccc5[nH]ncc45)N3S(=O)(=O)C3CC3)cc12` (stereo not given in full), the growth in assay [1] was 64.6%; in assay [2], -2.63% (active); in assay [3], -35.3% (active); in assay [4], 21.9%; in assay [5], 13.1%; in assay [6] it was 4.97% (active). The growth in assay [7] was 18.4%; in assay [8], 7.27% (active).
